Calls of active or inactive are those of the source. How the calls were made is not given here.

The test in a line: inhibition of Brca1/Bard1 split-luciferase complementation, confirmation, counter-screen for Mdm2/MdmX interaction inhibitor project, luminescence, single concentration (AID 504668). As to conditions: Brca1/Bard1 bimolecular luciferase complementation counterscreen, at 8 µM, stronger effect = higher value. A general note: Counterscreens check selectivity or assay interference.
What is called inhibition is how much of the control response was suppressed. Take `C=C(C(=O)Oc1ccccc1C(C)(C)C)c1ccccc1`: the inhibition is 34% (active).
The result for `Cn1cc(C(=O)N/N=C/c2c(O)ccc3ccccc23)ccc1=O` reads 27% (active).
Take `CC(C)(C)C(=O)N1CCN(c2ccc(NC(=O)c3ccc([N+](=O)[O-])o3)cc2)CC1`: the inhibition is 30.5% (active).
The result for `Cn1c(C(=O)NCc2ccccc2)cc2oc3ccccc3c21` reads 32.1% (active); that for `CC(C)(C)c1ccc(OCC(=O)N/N=C/c2cc(Br)ccc2OC(=O)c2ccco2)cc1`, 27% (active).
The result for `Cc1cccc(NC(=O)Nc2cccc(Oc3c(F)c(F)c(F)c(F)c3F)c2)c1` reads 32.5% (active).
With `CCN1CCN(Cc2ccc(NC(=O)c3ccc(C)c(NC(=O)c4cccc(-c5cn[nH]c(=O)c5)c4)c3)cc2C(F)(F)F)CC1` the figure was 32% (active); with `O=C(/C=C\c1cn(-c2ccccc2)nc1-c1ccccc1)Nc1nccs1`, 28.9% (active); with `Cc1ccc(NC(=O)c2ccccc2NS(=O)(=O)c2ccc(Cl)s2)cc1`, 28.9% (active).
`CCN(CC)Cc1c(O)ccc2c1O/C(=C\C=C\c1ccccc1)C2=O`: the inhibition was 25.3% (active).
The result for `CC(=O)/C(C#N)=C1\NC(=O)C(Cc2ccc(C)c(C)c2)S1` (stereo not given) reads 32.1% (active); that for `C/C(=N\NC(=O)C1CCCN(S(=O)(=O)c2ccccc2)C1)c1ccccn1` (stereo not given), 35.2% (active); that for `O=C(Nc1ccc(F)c(Cl)c1)Nc1csc2ccccc12`, 35% (active).
The result for `CC(=O)c1ccc(NC(=O)c2cc(CC(C)C)nc3ccccc23)cc1` reads 33.6% (active); that for `Oc1ccc(/C=N/Nc2nc(-c3ccccc3F)nc3ccccc23)c(O)c1`, 31% (active).
